Only some compounds are listed: those with a hit (about 10% of all), similar ones and a draw of the others.
MmCpn inh: blocks the Methanococcus maripaludis chaperonin Mm-Cpn | purified Mm-Cpn ATPase, ADP Transcreener TR-FRET | Potency, µM (doses to about 76.9 µM), without a hit: top-dose activity, negative = inhibition, actives largely listed as inhibitors | 330,000 compounds, 0.031% hits | AID 504842; further: potency means the concentration at half of the fitted maximal effect; nearly all actives have a fitted effect of over 80% in size
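Quantitative HTS used 25 nM Mm-CPN and 10 uM ATP in magnesium/KCl Tris buffer, pH 7.4, with 1 mM DTT. Hydrolysis ran 30 min at 37°C; ADP was read by HTRF.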
G9a inh: inhibitors of human histone lysine methyltransferase G9a; AID 504332; G9a H3K9 monomethylation, AlphaScreen, 2 h; Potency, µM (titrated, usually from 102 µM), for the others: at the top dose activity, negative = inhibition, most hits filed as inhibitors; Q96KQ7; 350,000 compounds, 8.8% hits; further: potency means the concentration at half of the fitted maximal effect; nearly all actives have a fitted effect of over 75% in size
Target sequence (Q96KQ7 913-1193 limits assumed): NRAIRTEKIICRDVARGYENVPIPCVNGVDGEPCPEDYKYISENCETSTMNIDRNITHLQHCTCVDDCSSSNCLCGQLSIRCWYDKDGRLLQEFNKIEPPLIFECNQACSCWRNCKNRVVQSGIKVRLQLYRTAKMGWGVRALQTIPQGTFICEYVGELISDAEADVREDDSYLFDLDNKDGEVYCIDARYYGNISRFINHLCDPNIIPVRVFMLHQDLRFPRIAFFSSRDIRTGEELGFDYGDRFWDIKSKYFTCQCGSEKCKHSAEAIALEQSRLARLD
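Step 1: enzyme (final 20 nM) with compound, 15 min RT. Step 2: substrate peptide 500 nM and SAM 20 uM, 2 h RT. Step 3: anti-H3K9me1 antibody and AlphaScreen beads, 10 min, then plate read.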
VDR inh: blocks the human vitamin D receptor; VDR-SRC2-3 peptide fluorescence polarization, 2 h; Potency, µM, inactives show max response, negative = inhibition, usual class: inhibitors; 400,000 compounds, 0.93% hits; further: potency means the concentration at half of the fitted maximal effect
Target sequence (P11473 whole entry, looked up): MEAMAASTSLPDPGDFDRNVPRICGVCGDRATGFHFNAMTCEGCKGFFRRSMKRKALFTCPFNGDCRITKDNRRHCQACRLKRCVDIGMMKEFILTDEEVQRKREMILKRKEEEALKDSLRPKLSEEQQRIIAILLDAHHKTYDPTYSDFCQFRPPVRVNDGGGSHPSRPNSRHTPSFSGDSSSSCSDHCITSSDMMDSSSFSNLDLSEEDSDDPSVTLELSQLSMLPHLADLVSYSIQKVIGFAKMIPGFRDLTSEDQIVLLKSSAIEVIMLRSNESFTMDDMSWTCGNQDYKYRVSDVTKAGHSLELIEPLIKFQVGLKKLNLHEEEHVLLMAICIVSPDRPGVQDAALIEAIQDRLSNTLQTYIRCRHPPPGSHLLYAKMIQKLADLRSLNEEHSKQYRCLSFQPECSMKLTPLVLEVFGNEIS
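Signal is fluorescence polarization, reporting how far test compounds block the interaction of VDR with the SRC2-3 coregulator peptide after a 2 h room-temperature incubation.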
PLK1 PBD block: PLK1 (human) polo-box domain binding inhibition | Plk1 PBD binding of FITC phosphopeptide, fluorescence polarization | Potency, µM, for the others: max response, negative = inhibition, most hits filed as inhibitors | 360,000 compounds, 2.8% hits | AID 720504; further: potency means the concentration at half of the fitted maximal effect; series mostly up to about 57 µM; nearly all actives have a fitted effect of over 65% in size
CCT modulator: changes cytosolic chaperonin activity | purified chaperonin ATPase assay, HTRF ADP detection, 30 min | activity change, % (no concentration beside the values), hits read low | 360,000 compounds, 0.3% hits; in the data active means activity change below about -30%
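First, chaperonin was dispensed at 40 nM or 20 nM final depending on batch activity. Next, compounds were pinned at 76 uM and ATP added at 10 uM. After 30 min at 37 °C, ADP detection reagents ran 30 min at ambient temperature.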
Sfp PPTase inh: blocks B. subtilis Sfp PPTase activity; AID 1490; 310,000 compounds, 3.5% hits; Potency, µM, for the others: largest response in the series, negative = inhibition, hits mostly inhibitors; Biochemical Sfp PPTase activity, qHTS;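 further: the enzyme is Sfp with the accession as filed and its product quenches rhodamine fluorescence; potency means the concentration at half of the fitted maximal effect; 0% = enzyme reaction without inhibitor and -100% = no enzyme wells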
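With Hepes-Na pH 7.6 buffer containing 10 mM MgCl2, Sfp (15 nM) modified BHQ-2-YbbR (12.5 uM) using rhodamine-CoA (5 uM). Two reads 30 minutes apart at 525/598 nm yielded each well's rate.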
* marks the source's active call; other numbers are inactive results; u = inconclusive; x = not tested or not shown; ! = not active in a repeat; [ ] = dose if it differs, or a comment. Unless noted, the call rests on the fitted dose curve; in most records, active means well fitted curve in the direction sought with a large enough effect; inconclusive means small, poorly fitted or top-dose-only effect, or another doubt; inactive means no such curve, though single readings can be large; an effect the other way counts as inactive or inconclusive. Unless noted, on the % scale 0 is the no-effect control and ±100 the full control effect.

SMILES	MmCpn inh	G9a inh	VDR inh	PLK1 PBD block	CCT modulator	Sfp PPTase inh
CC1=C(/C=C/C(C)=C/C=C/C(C)=C\C(=O)O)C(C)(C)CCC1	x	12%[12.7 µM]	50µM*!	u	-1	6%
O=[N+]([O-])c1ccc(S(=O)(=O)N/N=C/c2cccs2)cc1	-2%	u	-2%	-28%	2	5%
Cc1ccc(CNC(=O)Cc2c(C)c3c(cc(C)c4c(C)coc43)oc2=O)cc1	x	u	3%	x	x	x
O=C(Oc1ccccc1)N1CCC2(CC1)CCN(c1ccncc1)CC2	x	3%[12.7 µM]	-1%	x	x	14%
CC(C)CN1CCc2nc(-c3ccccc3)c3c(c2CC1)COC(C)C3 (stereo not drawn)	x	x	x	x	x	27%
COc1ccc(/C=C/c2nnc(NC(=O)CSc3ccc(C)cc3)s2)cc1	1%	45%[12.7 µM]	-12%	-5%	8	-2%
CC(=O)NC(=S)Nc1ccc(NC(=O)c2cccs2)cc1	0%	u	-7%	-14%	-27	0%
CN(C)c1cccc(C(=O)NC2CCCCCC2)c1	-2%	8.9µM*	-28%	-21%	-1	u
O=C(Cc1ccc(S(=O)(=O)N2CCOCC2)s1)Nc1ccc(N2CCOCC2)cc1	-1%	u	-10%	-9%	-3	6%
Cc1sc(NC(=O)c2ccco2)c(C(Nc2ccccn2)c2ccccc2)c1C (stereo not drawn)	-5%	45µM*	-20%	-2%	-2	0%
Cc1cc(/C=C2\SC(=S)NC2=O)c(C)n1-c1cccc(O)c1	-1%	40µM*	-20%	u	-1	u
Cc1nc(CSc2ccc(Cl)cc2)cc(N2CCOCC2)n1	0%	-7%[59 µM]	-4%	u	-4	-5%
CCn1c(SCC(=O)Nc2cc(C)on2)nnc1-c1cccc(C)c1	3%	17%	-2%	-2%	1	14%
O=C(Nc1nnc(-c2cccs2)s1)c1cccc(F)c1	-18%	32µM*	-6%	2%	-3	-29%
CN(C)c1ncnc2ccc(-c3cccc(NS(C)(=O)=O)c3)cc12	x	15%[0.501 µM]	-17%	x	x	30%
CC1CCCCN1C(=O)CSc1nnc(-c2ccco2)n1CC1CCCO1 (stereo not drawn)	0%	14µM*	-8%	-7%	1	12%
CCc1n(CC(O)COCC2CC=CCC2)c2ccccc2[n+]1C (stereo not drawn)	3%	50µM*	-13%	-22%	-13	6%
CN1C(=O)c2ccc(NC(=S)NC(=O)C(C)(C)C)cc2C1=O	1%	45µM*	0%	-12%	-1	35µM*
CC(C)CNC(=O)COC(=O)c1c2c(nc3ccccc13)/C(=C/c1cccs1)CC2	-2%	u	-7%	0%	2	45µM*
CC(C)=CCN1CCN(CCC2=C(C)CCCC2(C)C)CC1CCO (stereo not drawn)	u	-5%	-8%	-13%	-1	16%
Cc1cc(Br)ccc1OCCN1CCCC1	0%	x	-8%	-12%	-2	-25%
N#CC1=C(C2CC2)CC(c2ccccc2)C(C#N)=C1N (stereo not drawn)	-1%	50µM*	-4%	-24%	-2	4%
CC1(c2ccccc2)NC(=O)N(CC(=O)Nc2ccc([N+](=O)[O-])cc2)C1=O (stereo not drawn)	-9%	-4%	2%	1%	1	0%
O=C(O)CSc1cccc2cccnc12	-6%	14µM*!	0%	-21%	2	56µM*
COc1ccc(OC)c(CNc2nc3ccc(C)cc3n3nnnc23)c1	x	9%[59 µM]	-5%	x	x	x
SMILES	MmCpn inh	G9a inh	VDR inh	PLK1 PBD block	CCT modulator	Sfp PPTase inh
O=C(NNS(=O)(=O)c1ccc(Cl)cc1)c1cccs1	-1%	4%[12.7 µM]	1%	-6%	-14	7%
C/C(=N\Nc1ccc(Cl)c(C(=O)O)c1)c1cccc([N+](=O)[O-])c1	1%	16µM*	5%	-11%	2	-3%
Cc1nn(CC(=O)NC(C)c2ccccc2)c(=O)c2cc3occc3n12 (stereo not drawn)	x	6%[59 µM]	6%	x	x	x
COc1ccc(C2c3c(oc4ccc(C)cc4c3=O)C(=O)N2CCCN2CCOCC2)cc1OC (stereo not drawn)	x	-21%[59 µM]	16%	x	x	x
Oc1c(Br)cc(/C=N/n2c(-c3ccccc3)n[nH]c2=S)c(O)c1Br	-3%	0.4µM*	u	6.7µM*	0	-13%
Cn1cc(-c2nc3cnc(N4CCNCC4)nc3n(Cc3ccc(F)cc3)c2=O)c2ccccc21	x	5%[0.501 µM]	49%	x	x	20µM*
CC1=C(C(=O)Nc2ccc(C)cc2C)C(c2ccccc2[N+](=O)[O-])n2ncc(C(=O)Nc3ccccc3)c2N1 (stereo not drawn)	x	7.1µM*	-2%	x	x	x
O=C(/C(=C(\[O-])c1ccccc1)[n+]1ccc2ccccc2c1)c1ccc(Cl)cc1	-6%	20µM*	-9%	-19%	2	-13%
CCCc1nc2ccccc2c(=O)n1/N=C/c1ccccc1O	-6%	12%	11%	0%	1	13%
CN(C)CCCOC(=O)c1ccccc1	2%	-5%[12.7 µM]	-4%	-5%	4	12%
Cc1ccc(S(=O)(=O)N2CCNC(=O)C2)c(C)c1	0%	56µM*	-6%	-6%	0	x
Nc1nnc(SC2CCCC2)s1	2%	14%[59 µM]	u	27µM*	-1	11%
COc1ccc2oc(=O)c(C(=O)N3CCN(C(=O)c4ccco4)CC3)cc2c1	-5%	18µM*	-13%	30µM*	0	-21%
Brc1ccc(-c2csc(N/N=C/c3ccco3)n2)cc1	1%	u	-5%	-2%	-3	6%
CCOC(=O)c1cc(-c2ccc(OC)cc2)n(CCC(=O)Nc2ccc(OC)cc2OC)c1C	x	u	-4%	x	x	x
Brc1cccc(-c2nnc(-c3ccccc3)o2)c1	0%	17%[59 µM]	7%	-6%	0	-24%
Cc1cc2oc(=O)cc(CN3CCc4ccccc43)c2cc1Cl	-3%	-37%[59 µM]	0%	-4%	3	-9%
C[C@@H]1CCCCO[C@@H](CN(C)C(=O)c2ccncc2)[C@@H](C)CN([C@H](C)CO)C(=O)c2cc(N(C)C)ccc2O1	x	x	x	u	-2	x
Cc1ccccc1-c1cc2nc(OCC3CCCO3)n(C)c(=O)c2s1 (stereo not drawn)	x	x	x	-12%	0	x
S=C(Nc1ccc(Cl)cc1)c1nc2ccccc2s1	1%	u	-12%	-14%	1	27%
CCOc1ccc(-n2c(SCc3ccc(C#N)cc3)nnc2-c2cccnc2)cc1	-1%	-23%	-14%	-12%	2	-11%
CC1CCCN(CCOc2ccc(Br)cc2)C1 (stereo not drawn)	2%	10µM*	-21%	-1%	-2	u
CC(=O)NC(c1ccc([N+](=O)[O-])cc1)c1c(O)ccc2ccccc12 (stereo not drawn)	2%	45µM*	-13%	-12%	-7	6%
